A short description of assay [1]: Primary qHTS for inhibitors of nuclear receptor binding SET domain protein 2 (NSD2) in an isogenic RCH-ACV NSD2 p.E1099K mutant (9B) (AID 1645876). Note: nearly all actives have a fitted effect of over 70% in size. Note: potency is the fitted concentration of half-maximal effect.
Assay [2] can be described thus: Primary qHTS for inhibitors of nuclear receptor binding SET domain protein 2 (NSD2) in an RCH-ACV wild type WT cells (2C) (AID 1645877). Note: nearly all actives have a fitted effect of over 70% in size. Note: potency is the fitted concentration of half-maximal effect.
Assay [3] is described as follows: NCATS anti-infectives library activity on HEK293 viability as a counter-qHTS vs the C. elegans viability qHTS (AID 1745854).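 Note: HEK293 cells exposed to compounds for 24 hr before the viability read.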 The gist of the method: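 Counter-screen for cytotoxicity: HEK293, 24 hr, 37C, compounds up to 41.7 uM final (a dilution series, 1:5). Readout CellTiter-Glo luminescence, 10 min RT. Digitonin control, 83.3 uM final.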
A short description of assay [4]: Primary qHTS for small molecule stabilizers of the endoplasmic reticulum resident proteome: Secreted ER Calcium Modulated Protein (SERCaMP) assay (AID 1508630). The gist of the method: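 The SH-SY5Y reporter protocol was run at 3 concentrations up to 38.3 uM (primary) or 11 concentrations (follow-up): 16 h compound, 100 nM thapsigargin for 4 h, then extracellular luciferase luminescence.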

The target of assay [5] is Cytochrome P450 2D6 (Homo sapiens) (UniProt P10635). As to the kind of experiment: Cytochrome P450 family 2 subfamily D member 6 (CYP2D6) small molecule antagonists: luciferase biochemical (cell-free) qHTS assay (AID 1645840; active = well fitted curve in the direction sought with a large enough effect in the repeat runs; an effect the other way counts as inactive or inconclusive; note: potency is the fitted concentration of half-maximal effect; nearly all actives have a fitted effect of over 55% in size). In short, it runs like this: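 P450-Glo CYP2D6 system: proluciferin substrate converted by enzyme to luciferin, read by luminescence proportional to activity. Enzyme-substrate mix with compound 10 min at room temperature, then NADPH regeneration 1 h before detection reagent.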

Inconclusive results are not listed. Where a call stands in place of a potency, no number is given. Calls of active or inactive are those of the source. Unless noted, calls come from the whole dose curve; as a rule, active = well fitted curve in the direction sought with a large enough effect; inconclusive = small, poorly fitted or top-dose-only effect, or another doubt; inactive = no such curve, though single readings can be large; an effect the other way counts as inactive or inconclusive. Starred links: 1 amine or outer side, 2 acyl side, 3 side chain; linkers in the order of their positions; H or OH if unused. Positions of bridges follow the written chain, without caps; N, C: chain ends. Non-standard residues stand in square brackets, D forms with d. Residues, ends and D or L forms follow the SMILES beside them. Chains are numbered I, II in the order given. Actinocin(9to1) = Cc1c2oc3c(C)ccc(C(=O)[*:1])c3nc-2c(C(=O)[*:2])c(N)c1=O; NMeV = CN[CH](C(=O)O)C(C)C; Sar = CNCC(=O)O

Potency and outcome data for nine molecules are collected here from PubChem BioAssay (NCATS).

Chain of Cytochrome P450 2D6 (Homo sapiens) (P10635 whole entry, looked up): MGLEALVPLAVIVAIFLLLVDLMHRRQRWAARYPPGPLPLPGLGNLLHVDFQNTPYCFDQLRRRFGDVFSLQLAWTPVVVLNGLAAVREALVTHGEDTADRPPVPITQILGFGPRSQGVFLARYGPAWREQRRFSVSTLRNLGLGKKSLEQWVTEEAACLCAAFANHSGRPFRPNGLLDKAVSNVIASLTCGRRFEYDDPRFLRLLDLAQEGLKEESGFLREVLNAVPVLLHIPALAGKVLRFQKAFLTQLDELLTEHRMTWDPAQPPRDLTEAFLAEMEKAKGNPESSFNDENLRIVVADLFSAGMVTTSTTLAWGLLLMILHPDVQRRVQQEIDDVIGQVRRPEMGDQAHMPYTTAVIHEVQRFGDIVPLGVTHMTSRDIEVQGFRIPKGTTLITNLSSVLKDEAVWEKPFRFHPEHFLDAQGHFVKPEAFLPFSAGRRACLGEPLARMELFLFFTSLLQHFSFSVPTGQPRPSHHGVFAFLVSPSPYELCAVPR

As for `C=C(C)[C@@H]1CC[C@]2(C(=O)O)CC[C@]3(C)[C@H](CC[C@@H]4[C@@]5(C)CC[C@H](O)C(C)(C)[C@@H]5CC[C@]43C)[C@@H]12`, the Potency result in assay [1], in assay [2] and in assay [3] was “inactive” throughout. On to `C#Cc1cccc(Nc2ncnc3cc(OCCOC)c(OCCO)cc23)c1`, for which the outcome in assay [4] was inactive. The values for the Potency in assay [5], in assay [1] and in assay [2] were 8.49 µM (active), 14.8 µM (active) and 13.2 µM (active), respectively. Take `CO[C@@H]1[C@@H](O)[C@H](O)[C@@H](n2c3c(Cl)cccc3c3c4c(c5c6cccc(Cl)c6[nH]c5c32)C(=O)NC4=O)O[C@@H]1CO`: the outcome in assay [4] was inactive. As for `CC(C)(O)Cn1c(NC(=O)c2ccc(-c3cn[nH]c3)s2)nc2cc(CN3CCOCC3)ccc21`, in assay [4], the result was inactive. Turning to `Cc1c2oc3c(C)ccc(C(=O)NC4C(=O)NC(C(C)C)C(=O)N5CCCC5C(=O)N(C)CC(=O)N(C)C(C(C)C)C(=O)OC4C)c3nc-2c(C(=O)NC2C(=O)NC(C(C)C)C(=O)N3CCCC3C(=O)N(C)CC(=O)N(C)C(C(C)C)C(=O)OC2C)c(N)c1=O` (configuration not stated) (I: TVP[Sar][NMeV] / II: TVP[Sar][NMeV]; ester I:1-I:C, II:1-II:C; linker I:N-II:N via Actinocin(9to1); configuration not given here), the Potency in assay [1] is 0.0014 µM (active); in assay [2] it was 0.0006 µM (active). In the case of `COc1ccc([C@@H]2CNC(=O)C2)cc1OC1CCCC1`, in assay [4], the result was inactive. Moreover, the Potency entry in assay [1] and in assay [2] was “inactive” throughout. Consider `COc1ccc(CCC(=O)c2c(O)cc(O[C@@H]3O[C@H](CO)[C@@H](O)[C@H](O)[C@@H]3O[C@@H]3O[C@@H](C)[C@H](O)[C@@H](O)[C@@H]3O)cc2O)cc1O`, for which the outcome in assay [4] was inactive. The same measure, in the same setting: the value for `COc1ccc(S(=O)(=O)Nc2cc(-c3c(O)ccc4ccccc34)c(O)c3ccccc23)cc1` was “inactive”. Regarding `COc1cccc2c1C(=O)c1c(O)c3c(c(O)c1C2=O)C[C@@](O)(C(C)=O)C[C@H]3O[C@H]1C[C@H](N)[C@H](O)[C@H](C)O1`, the result in assay [4] was inactive.
